These results are taken from PubChem BioAssay (NCATS).

The target in test [1] is Glutathione peroxidase 1 (Homo sapiens) (UniProt P07203). In words: Primary qHTS Assay for Inhibitors of Recombinant Selenoprotein Glutathione Peroxidase 1 (GPX1) (AID 1845191). Further: nearly all actives have a fitted effect of over 65% in size. On activity, negative = inhibition: on the % scale 0 is the no-effect control and ±100 the full control effect. The essentials:
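GR-coupled readout: NADPH consumption tracked by fluorescence, ex 340/em 450 nm, at t=0 and after 15 min at RT. Final mix 10 nM GPX1, 1 mM GSH, 0.5 mM CHP, 0.5 mM NADPH, 100 nM GR, 0.01% BSA, following 30 min enzyme–compound preincubation.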
On the technique in general: qHTS replaces the single test concentration by a dilution series.

Test [2] addresses Phospholipid hydroperoxide glutathione peroxidase GPX4 (Homo sapiens) (UniProt P36969). Description: Primary qHTS Assay for Inhibitors of Recombinant Selenoprotein Glutathione Peroxidase 4 (GPX4) (AID 1845192). Further: nearly all actives have a fitted effect of over 65% in size. Further: potency means the concentration at half of the fitted maximal effect. On activity change, negative = inhibition: series mostly up to about 50 µM; on the % scale 0 is the no-effect control and ±100 the full control effect. The essentials:
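Steps: GPX4 plus compound, 30 min RT; add GR/GSH/NADPH master mix; start with cumene hydroperoxide; read 340/450 nm fluorescence at 0 and 15 min. Finals were 200 nM GPX4, 1 mM GSH, 0.5 mM CHP, 0.5 mM NADPH, 100 nM GR.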

Test [3] has as its target Luciferin 4-monooxygenase (Photinus pyralis) (UniProt P08659). In words: Primary firefly luciferase (FLuc) qHTS assay for identification of artifact compounds. (AID 1845220).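 Further: series mostly up to about 54 µM; plate controls were DMSO vehicle for no effect and no enzyme for full effect; nearly all actives have a fitted effect of over 60% in size.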 As to conditions: outcome: dose series up to 54.1 µM. The essentials: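 Enzymatic FLuc inhibition assay: compounds pre-exposed to luciferin/ATP (10 uM each) for 15 min, then purified P. pyralis enzyme at 10 nM added. Read-out: luminescence at 5 min.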

In test [4] the test system is Nanoluciferase (engineered Oplophorus gracilirostris luciferase). In words: Primary Nanoluciferase (NLuc) qHTS assay for identification of artifact compounds. (AID 1845222).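 Further: NLuc secreted into diluted conditioned medium of S16 cells; series mostly up to about 54 µM; 0% = DMSO and -100% = no enzyme.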 The essentials: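 S16 cell supernatant NLuc, 1:55; cpds qHTS; 15 min RT dark; Nano-Glo substrate 1:100, 5 min; luminescence; Hill fit of % inhibition.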
Test [5] in a line: Primary redox qHTS assay for identification of artifact compounds. (AID 1845223).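 Further: 0% = DMSO and 100% = reference compound.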 The essentials: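 Redox-cycling detection via DTT (250 uM final) oxidation coupled to Amplex Red (25 uM)/HRP (250 mU/mL) in HBSS. 15 min preincubation plus 30 min after DTT, room temperature. Ex/Em 525/598 nm; 4-parameter Hill fit against DMSO and 10 uM DA3003.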
Test [6] in a line: Primary fluorescence-based thiol-reactive (MSTI) qHTS assay for identification of artifact compounds. (AID 1845221).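 Further: series mostly up to about 54 µM; thiol-reactive compounds lower the probe fluorescence signal; nearly all actives have a fitted effect of over 65% in size.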 The essentials: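 First, 4 uM MSTI in 2% DMSO/PBS pH 7.4 was dispensed; next, compounds were added; then plates sat 1 h at room temperature without light. Finally, emission at 598 nm was recorded.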

The structures appear in SMILES notation. Values joined by “and” are separate entries in the source; they are usually repeats but may differ in a detail not shown here. Equal values may be shown once. Inconclusive results are not listed. Some structures have more than one record in an assay (separate samples or runs), and their calls can disagree. Active and inactive are the calls of the source. The call rests on the fitted dose curve; in most records, active means well fitted curve in the direction sought with a large enough effect; inconclusive means small, poorly fitted or top-dose-only effect, or another doubt; inactive means no such curve, though single readings can be large; an effect the other way counts as inactive or inconclusive.

Sequence of Phospholipid hydroperoxide glutathione peroxidase GPX4 (Homo sapiens) (P36969 whole entry, looked up): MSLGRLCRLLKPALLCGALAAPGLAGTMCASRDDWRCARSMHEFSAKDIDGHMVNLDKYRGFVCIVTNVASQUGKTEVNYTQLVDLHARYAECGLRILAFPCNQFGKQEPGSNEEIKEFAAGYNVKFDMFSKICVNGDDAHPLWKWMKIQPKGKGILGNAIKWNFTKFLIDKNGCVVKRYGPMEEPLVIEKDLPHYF
Sequence of Glutathione peroxidase 1 (Homo sapiens) (P07203 whole entry, looked up): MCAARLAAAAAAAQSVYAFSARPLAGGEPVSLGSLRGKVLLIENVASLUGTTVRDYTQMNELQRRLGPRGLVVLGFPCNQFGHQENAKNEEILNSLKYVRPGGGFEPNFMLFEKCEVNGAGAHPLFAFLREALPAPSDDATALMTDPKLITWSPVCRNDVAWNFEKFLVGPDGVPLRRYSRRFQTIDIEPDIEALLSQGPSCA

`O=C1[O][Bi][O]c2ccccc21`: the outcome in test [1] was “inactive [at 0.4 µM]”; in test [2], “inactive [at 0.409 µM]”.

For `CCSc1ccc2c(c1)N(CCCN1CCN(C)CC1)c1ccccc1S2`, the Potency result in test [1] and in test [2] was “inactive” in each case.

Regarding `C[C@]12CC[C@@H]3c4ccc(OC(=O)c5ccccc5)cc4CC[C@H]3[C@@H]1CC[C@@H]2O`, the Potency entry in test [1] and in test [2] was “inactive” each time. Further, the compound was classed as inactive in test [3], in test [4] and in test [5].

On to `Nc1nc2c(c(=O)[nH]1)N(C=O)C(CNc1ccc(C(=O)N[C@@H](CCC(=O)O)C(=O)O)cc1)CN2` (some centres not stated), for which the activity, negative = inhibition in test [1] was -12.1% [at 0.4 µM] (inactive). Further, the activity change, negative = inhibition in test [2] is -4.6% [at 0.409 µM] (inactive).

In the case of `NC[C@@H]1O[C@H](O[C@H]2[C@@H](O)[C@H](O[C@@H]3[C@@H](O)[C@H](N)C[C@H](N)[C@H]3O[C@H]3O[C@H](CO)[C@@H](O)[C@H](O)[C@H]3N)O[C@@H]2CO)[C@H](N)[C@@H](O)[C@@H]1O`, the outcome is “inactive [at 0.4 µM]” in test [1] and “inactive [at 0.409 µM]” in test [2].

Turning to `C=C1CC[C@H](O)CC1=C/C=C1\CCC[C@]2(C)[C@@H]([C@H](C)CCCC(C)(C)O)CC[C@@H]12`, the Potency in test [2] was 14.1 µM (active).

As for `NC(=O)[C@@H]1C[C@]2(NC(=O)NC2=O)c2cc(F)ccc2O1`, the Potency entry in test [1] and in test [2] was “inactive” each time.

Take `CS(=O)(=O)c1ccc([C@@H](O)[C@@H](COC(=O)CN)NC(=O)C(Cl)Cl)cc1`: the Potency result in test [1] and in test [2] was “inactive” each time.

Take `C[C@H]1O[C@@H](O[C@H]2[C@@H](O)C[C@H](O[C@H]3[C@@H](O)C[C@H](O[C@H]4CC[C@@]5(C)[C@H](CC[C@@H]6[C@@H]5C[C@@H](O)[C@]5(C)[C@@H](C7=CC(=O)OC7)CC[C@]65O)C4)O[C@@H]3C)O[C@@H]2C)C[C@H](O)[C@@H]1O`: the Potency entry in test [1] and in test [2] was “inactive” in each case. Also, the compound was called inactive in test [3], in test [6], in test [4] and in test [5].

Consider `Cc1c(C)c2c(c(C)c1OC(=O)CCC(=O)O)CC[C@@](C)(CCC[C@H](C)CCC[C@H](C)CCCC(C)C)O2`, for which the Potency result in test [1] and in test [2] was “inactive” each time.

Regarding `CC(CC=O)CCCC(C)(C)O` (configuration not stated), the Potency result in test [1] and in test [2] was “inactive” each time.

Regarding `CC(=O)Nc1ccc(NC(=S)NC(=O)c2ccc(C(C)(C)C)cc2)cc1`, the Potency entry in test [1] and in test [2] was “inactive” each time. Also, the result in test [3], in test [6], in test [4] and in test [5] was inactive.

For `CN(C)c1ccc(C(=C2C=CC(=[N+](C)C)C=C2)c2c(O)c(S(=O)(=O)[O-])cc3cc(S(=O)(=O)O)ccc23)cc1`, the Potency entry in test [1] and in test [2] was “inactive” each time.

Turning to `CC(C)(CO)[C@@H](O)C(=O)NCCC(=O)NCCSSCCNC(=O)CCNC(=O)[C@H](O)C(C)(C)CO`, the Potency entry in test [1] and in test [2] was “inactive” each time.

Consider `NC(=O)OCC(O)COc1ccc(Cl)cc1` (configuration not stated), for which the Potency result in test [1] and in test [2] was “inactive” throughout.

Turning to `Cc1nc(NS(=O)(=O)c2ccc(N)cc2)nc(C)c1Br`, the Potency entry in test [1] and in test [2] was “inactive” each time.

Consider `CN1C(=O)OC(C)(C)C1=O`, for which the Potency result in test [2] was “inactive”.

`CCCCCCCCCCCCCC(=O)OCC(COP(=O)([O-])OCC[N+](C)(C)C)OC(=O)CCCCCCCCCCCCC` (configuration not stated): the Potency result in test [1] and in test [2] was “inactive” each time.

`N[C@@H](Cc1cc(I)c(Oc2ccc(O)c(I)c2)c(I)c1)C(=O)O`: in test [1], the Potency result was “inactive”. Moreover, the Potency entry in test [2] is “inactive and 14.1 µM (active)”. Besides, the compound was called inactive in test [3], in test [6], in test [4] and in test [5].

For the compound `C[C@@H](O)[C@H]1C(=O)N2C(C(=O)[O-])=C(SC3Cn4cnc[n+]4C3)[C@H](C)[C@H]12` (some centres not stated), the activity, negative = inhibition in test [1] is -13.7% [at 9.52 µM] (inactive). In addition, the activity change, negative = inhibition in test [2] was -27.3% [at 9.73 µM] (inactive).

On to `NC(=O)c1ccc[n+]([C@@H]2O[C@H](COP(=O)([O-])OP(=O)(O)OC[C@H]3O[C@@H](n4cnc5c(N)ncnc54)[C@H](O)[C@@H]3O)[C@@H](O)[C@H]2O)c1`, for which the Potency entry in test [1] and in test [2] was “inactive” each time.

On to `CCN(CC)CCOC(=O)c1cccnc1`, for which the Potency entry in test [1] and in test [2] was “inactive” each time.

As for `Cc1ccc(S(=O)(=O)O)cc1C`, the Potency result in test [1] and in test [2] was “inactive” each time.

Consider `NC(N)=NCC1COC2(CCCCC2)O1` (configuration not stated), for which the Potency entry in test [1] and in test [2] was “inactive” each time.

For the compound `N#Cc1ccc2c(c1)N(CCCN1CCC(O)CC1)c1ccccc1S2`, the Potency result in test [1] and in test [2] was “inactive” each time.

As for `CO[C@H]1C[C@@H]2CC[C@@H](C)[C@@](O)(O2)C(=O)C(=O)N2CCCC[C@H]2C(=O)O[C@H]([C@H](C)C[C@@H]2CC[C@@H](OC(=O)C(C)(CO)CO)[C@H](OC)C2)CC(=O)[C@H](C)/C=C(\C)[C@@H](O)[C@@H](OC)C(=O)[C@H](C)C[C@H](C)/C=C/C=C/C=C/1C`, the call in test [4] and in test [5] was inactive.

Take `CC(C)(C)c1ccc(CN2CCN(C(c3ccccc3)c3ccc(Cl)cc3)CC2)cc1` (configuration not stated): the compound was called inactive in test [4] and in test [5].
